Assay outcomes: PubChem, National Center for Advancing Translational Sciences (NCATS)
NPC1 prom act = qHTS Assay for NPC1 Promoter Activators; Huh7 NPC1 promoter luciferase reporter, 24 h; Potency, µM (doses to about 9.22 µM), for the others: at the top dose activation, hits mostly activators; 320,000 compounds, 2.4% hits; further: % of control where 0% means no effect; nearly all actives have a fitted effect of over 60% in size
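Luminescence from an NPC1 promoter-driven luciferase reporter in stably transfected Huh7 cells was measured after 24 h compound treatment at 37 °C, followed by 10 min ambient incubation with luciferase detection reagent.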
ELG1 genotoxic = qHTS screen for small molecules that induce genotoxicity in human embryonic kidney (HEK293T) cells expressing luciferase-tagged ELG1. HEK293T ELG1-luciferase reporter, luminescence, 16 h. AID 504466, 2011. Potency, µM (top dose mostly 46 µM), without a hit: at the top dose activity change, positive = activation, usual class: activators. 330,000 compounds, 1.3% hits; further: % of control where 0% means no effect; nearly all actives have a fitted effect of over 60% in size
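Step 1: seed 2,000 HEK293T ELG1-luciferase cells per well. Step 2: add compound or DMSO, incubate 16 hr at 37 °C. Step 3: ONE-Glo, 30 min at room temperature, read luminescence.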
ELG1 DNA repair = qHTS screen for small molecules that inhibit ELG1-dependent DNA repair in human embryonic kidney (HEK293T) cells expressing luciferase-tagged ELG1; HEK293T ELG1-luciferase reporter, luminescence, 16 h; DNA damage induced by 5-fluorouridine; AID 504467, 2011; Potency, µM (highest dose often 46.1 µM), for the others: at the highest dose activity change, negative = inhibition, hits mostly inhibitors; 330,000 compounds, 2.3% hits; further: on the % scale 0 is the no-effect control and ±100 the full control effect; nearly all actives have a fitted effect of over 55% in size
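Reporter activity after DNA damage by 5-fluorouridine is monitored. Compound-treated cells incubate 16 hr at 37 °C, then ONE-Glo is added for 30 min before luminescence reading.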
SMN2 splice up = qHTS Assay for Enhancers of SMN2 Splice Variant Expression. 210,000 compounds, 2.8% hits. HEK293 SMN2-luciferase splicing reporter, luminescence, 30-36 h. Potency, µM (highest dose often 46.1 µM), for inactives: at the highest dose activity change, positive = activation, most hits filed as activators; further: % of control where 0% means no effect; nearly all actives have a fitted effect of over 55% in size
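HEK293 cells carry an SMN2 […]–luciferase reporter in which exon 7 inclusion puts luciferase in frame. Cells were plated 10-12 h before compound addition, then incubated 30-36 h at 37C. ONE-Glo luminescence was read; sodium butyrate at 4.5 mM final served as control.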
Rab9 promoter act = qHTS Assay for Rab9 Promoter Activators; Huh7 Rab9 promoter-luciferase reporter, luminescence, 24 h; 320,000 compounds, 2.8% hits; Potency, µM (series often up to 9.22 µM), inactives show at the highest dose activation, negative = inhibition, usual class: activators; AID 485297, 2010; further: % of control where 0% means no effect; nearly all actives have a fitted effect of over 60% in size
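Steps: seed 1500 Huh7 Rab9-luc cells per well, rest 2 h at 37 °C; add compound in DMSO; incubate 24 h; add luciferase reagent, 10 min ambient; read luminescence.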
FLuc modulator = qHTS profiling assay for firefly luciferase inhibitor/activator using purifed enzyme and Km concentrations of substrates (counterscreen for miR-21 project); AID 588342, 2011; 360,000 compounds, 6.9% hits; Potency, µM (doses to about 57.5 µM), inactives show top-dose activity change, negative = inhibition, usual class: inhibitors; purified FLuc, Km substrates, luminescence inhibition;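 further: plate controls were vehicle for no effect and reference inhibitor for full effect; nearly all actives have a fitted effect of over 55% in size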
Target sequence (P08659 whole entry, looked up): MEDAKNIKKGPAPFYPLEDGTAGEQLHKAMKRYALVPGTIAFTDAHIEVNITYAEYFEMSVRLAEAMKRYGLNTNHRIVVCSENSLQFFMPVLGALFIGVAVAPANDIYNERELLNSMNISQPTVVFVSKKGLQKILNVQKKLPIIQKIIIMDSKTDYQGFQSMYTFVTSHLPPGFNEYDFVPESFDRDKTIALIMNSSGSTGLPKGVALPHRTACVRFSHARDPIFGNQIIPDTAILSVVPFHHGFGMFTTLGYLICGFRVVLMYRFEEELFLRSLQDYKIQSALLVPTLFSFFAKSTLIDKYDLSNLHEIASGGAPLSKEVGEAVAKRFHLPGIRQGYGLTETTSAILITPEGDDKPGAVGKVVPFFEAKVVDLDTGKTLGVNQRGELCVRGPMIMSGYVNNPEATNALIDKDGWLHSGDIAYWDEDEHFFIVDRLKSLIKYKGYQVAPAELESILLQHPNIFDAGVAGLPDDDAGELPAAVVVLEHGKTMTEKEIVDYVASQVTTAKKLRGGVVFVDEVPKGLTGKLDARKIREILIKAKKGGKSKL
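Purified P. pyralis luciferase (10nM final) with 10uM D-luciferin and 10uM ATP (Km levels) in 50mM Tris acetate pH 7.5, 10mM Mg acetate, 0.01% Tween-20, 0.05% BSA; qHTS 6-point titration, ~60 µM downward; luminescence read.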
The depositor's hits bear a star; ? = inconclusive; · = no result given; [ ] = dose if it differs, or a comment. Only some compounds are listed: those with a hit (about 9.2% of all), similar ones and a draw of the others. The call rests on the fitted dose curve; in most records, active means well fitted curve in the direction sought with a large enough effect; inconclusive means small, poorly fitted or top-dose-only effect, or another doubt; inactive means no such curve, though single readings can be large; an effect the other way counts as inactive or inconclusive. Potency means the concentration at half of the fitted maximal effect.

SMILES	NPC1 prom act	ELG1 genotoxic	ELG1 DNA repair	SMN2 splice up	Rab9 promoter act	FLuc modulator
O=C(O)CSc1nnc(NC(=O)c2ccc3c(c2)OCO3)s1	-4%	-12%	-10%	-28%	-3%	1.9µM*
COc1ccc(-c2cc3ccc(OCC(C)=O)cc3oc2=O)cc1	1.3µM*	?	?	·	1µM*	1.9µM*
Cc1c(Cl)cccc1NC(=O)CCS(=O)(=O)c1ccc2c(c1)CC(C)N2C(=O)C1CC1 (stereo not drawn)	·	·	·	·	·	-5%
Cc1sc2nc(SCC(N)=O)n(-c3ccccc3)c(=O)c2c1C	0%	8%	-12%	9%	-5%	-8%
Cc1cccc(NC(=O)C2CCN(S(=O)(=O)c3cccc4nonc34)CC2)c1	1%	-3%	-16%	·	2%	2%
CC(=O)Nc1ccc(NC(=O)CC(C)n2ccnc2)cc1 (stereo not drawn)	2%	0%	17%	·	-9%	0%
O=[N+]([O-])c1ccc(Cl)c(CN2CCN(c3ncccn3)CC2)c1	1%	2%	12%	·	-5%	-1%
O=C1c2ccccc2C(=O)N1CCOc1ccccc1Cl	-2%	0%	3%	·	-1%	-1%
O=C(OCc1nc2ccccc2s1)c1cnccn1	-2%	?	?	-4%	4%	11µM*
Cc1ccc(Nc2ccccc2)cc1	6%	0%	23%	-4%	1%	-21%
COc1ccc(C(=O)/C=C/c2ccc(OC)c(COc3ccc(F)cc3)c2)cc1	2%	-3%	2%	·	19%	5.4µM*
Fc1ccc(-c2cc(-c3ccc(F)cc3)c3c(n2)-c2cc(F)ccc2OC3)cc1	·	·	·	8%	·	-5%
CCNc1ccc(-c2nc(-c3ccco3)no2)cc1[N+](=O)[O-]	·	·	·	·	·	15µM*
Cc1cc(C)cc(NC(=O)CCCCCN2C(=O)[C@@H]3Cc4ccccc4CN3C2=O)c1	0%	-2%	-11%	·	2%	-1%
O=[N+]([O-])c1ccc(N=NNc2ccccc2)cc1	26%	10%	?	16µM*	?	?
CC(C)c1cnc2c(c1SCC(=O)Nc1ccc(C(N)=O)cc1)c(=O)n(C)c(=O)n2C	·	·	·	·	·	-13%
CCOC(=O)c1c(NC(=O)c2ccc(S(=O)(=O)N3CCCC(C)C3)cc2)sc2c1CC(C)(C)NC2(C)C (stereo not drawn)	·	·	·	·	·	-5%
COc1cc(/C=C(\C#N)c2nc3ccc(C)cc3[nH]2)c([N+](=O)[O-])cc1OC	-1%	-1%	?	-25%	-1%	-5%
O=C(Nc1ccn(-c2ccccc2)n1)c1ccccc1Br	?	?	?	16µM*	27%	?
O=C1/C(=C/c2ccc([N+](=O)[O-])cc2)CCC1C1CCCC1 (stereo not drawn)	-6%	13%	?	·	-1%[1.84 µM]	0.76µM*
Cc1cc(C(=O)COc2ccccc2C(N)=O)c(C)n1C1CC1	33%	5%	5%	-8%	?	15µM*
O=S(=O)(c1ccc(N2CCN(S(=O)(=O)c3ccc4c(c3)OCCO4)CC2)nc1)N1CCCC1	-6%	-6%	8.2µM*	·	1%	9%
Cc1ccccc1/C=C/c1nc2ccccc2c(=O)[nH]1	?	10µM*	?	·	1.4µM*	2.1µM*
CN(C)c1ccc(NC(=O)Nc2cccc3ccccc23)cc1	28%	16%	?	12%	?	2.7µM*
N#Cc1c(NC(=S)NC(=O)c2ccccc2)sc2c1CCC2	19%	?	?	-17%	?	-17%
SMILES	NPC1 prom act	ELG1 genotoxic	ELG1 DNA repair	SMN2 splice up	Rab9 promoter act	FLuc modulator
CC(=O)Nc1sc(N/N=C/c2ccc(O)cc2)nc1-c1ccc(C)cc1	1%	?	?	·	10%	2.4µM*
CC(C(=O)NCc1ccc(Cl)cc1)n1ccc2cc(S(=O)(=O)N3CCCCCC3)ccc21 (stereo not drawn)	·	·	·	·	·	1%
COc1ccc(N(CC(=O)Nc2ccc(OC)c(OC)c2)S(=O)(=O)c2ccccc2)cc1Cl	-2%	-5%	?	·	10%	-1%
O=C(NCCc1ccccc1Cl)C1CCN(c2nc3ccccc3nc2C(F)(F)F)CC1	·	·	·	·	·	-12%
CCCNC(=O)NNC(=O)c1cc(-c2ccc3c(c2)OCO3)nc2ccccc12	1%	0%	14%	·	-7%	13µM*
Cc1oc(-c2cc(F)ccc2F)nc1CN1CCN(c2ncnc3ccccc23)CC1	6%	-8%	?	·	0%	27µM*
Cc1ccc(OCC(=O)Nc2ccc3c(c2)OCCO3)cc1C	6%	?	?	-17%	14%	17µM*
COc1ccc(N/N=C(/C(N)=O)C2=NC(C)(C)Cc3ccccc32)cc1	-7%	-10%	23µM*	-25%	-11%	-1%
COc1ccc(-c2[nH]c(-c3cc(OC)c4c(c3)OCO4)nc2-c2ccccc2)cc1	-1%	-7%	21µM*	-9%	0%	-5%
Cc1ccc(C(C)C)c(OCC(=O)N/N=C/c2cccn2C)c1	-4%	-5%	18µM*	·	-3%	2%
CCCCOC(=O)c1ccc(NC(=O)c2nn(C)cc2Br)cc1	7%	21%	3%	9%	5%	21µM*
COc1ccc(-c2cc(C(=O)N3CCN(c4ccccc4)CC3)c3ccccc3n2)cc1	-22%	2%	-24%	13%	-9%	2.7µM*
COc1ccc(NC(=O)N2CCN(S(=O)(=O)c3ccc4c(ccn4C)c3)CC2)c(OC)c1	·	·	·	·	·	-4%
CN1CCN(/C=C2\SC(=S)NC2=O)CC1	-2%	2%	10%	10%	1%	-1%
Clc1ccc(NCc2nc3ccccc3n2CCOc2ccccc2)cc1	·	·	·	-30%	·	?
COc1ccc(-c2[nH]ncc2C(=O)NCc2cccc(Cl)c2)cc1	·	·	·	-7%	·	-13%
O=C(Cc1ccc2c(c1)OCO2)NN=Cc1ccc([N+](=O)[O-])o1	·	-7%	16µM*	·	·	·
CC(C)(C)OC(=O)N1CCC(c2c(C(=O)NC3CCCCC3)cnn2-c2ccc(F)cc2F)CC1	·	·	·	·	·	-2%
CC(=O)Oc1ccc(C(=O)NCCc2ccccc2)cc1	0.4µM*	15%	?	8.9µM*	0.5µM*	9.5µM*
